From PubChem
Many of the other results were omitted from the sample, so hits are more common in it than they were.
CD40 NFkB inh – CD40 pathway inhibition in BL2 cells; BL2 NF-kB luciferase reporter, CD40L-induced, 4 h; inhibition, % at 10 µM; hit rate 0.94% among 83,000;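 active = mean inhibition of at least 50% with a set share of replicates also reaching that level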;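 note: 0% = neutral control wells and 100% = IKK inhibitor VII at 50 µM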
An asterisk follows results filed as active; ! = a repeat was not active; [ ] = remark or other dose.

SMILES	CD40 NFkB inh
C[C@H](CO)N1C[C@H](C)[C@H](CN(C)C(=O)Nc2cccc(C(F)(F)F)c2)OCc2ccccc2-c2c(n(C)c3ccccc23)C1=O	37[25 µM]
COc1ccc(OC)c(-c2oc3ccccc3c(=O)c2O)c1	-75
CCCCCCCCCC[n+]1cccc2c3ccccc3ccc21	94*
O=C(CCN1CCCCC1)NCC[C@@H]1CC[C@H](NC(=O)C2CCCCC2)[C@H](CO)O1	1
CSc1nc2ccccc2s1	2
N#C[C@@H]1[C@H](c2ccc(C#Cc3cccc(F)c3)cc2)[C@@H](CO)N1C(=O)C1CCC1	99*
Cc1ccnc(NC(=O)c2cc3ccccc3o2)c1	88*
COc1ccc(C2NC(C(=O)O)Cc3c2[nH]c2ccccc32)cc1OC (centres undefined)	-14
COc1ccc(C[C@@H]2CCn3cc(nn3)COC[C@H](C)NC2=O)cc1	3[25 µM]
C#C[C@]1(O)CC[C@H]2[C@@H]3CCc4cc(OC)ccc4[C@H]3CC[C@@]21C	10
COc1cccc(C(=O)Nc2ccc3c(c2)C(=O)N(C)C[C@H](OC)[C@H](C)CN(C(=O)C2CCCC2)[C@@H](C)CO3)c1	4
COc1cc(N2C(=O)C=CC2=O)ccc1N1C(=O)C=CC1=O	109*
C[C@H](CO)N1C[C@H](C)[C@@H](CN(C)S(=O)(=O)c2ccc(Cl)cc2)OCCCC[C@H](C)Oc2ccc(NC(=O)CCCN(C)C)cc2C1=O	9
Cc1cc(C(=O)COC(=O)c2ccc3c(c2)OCO3)c(C)n1Cc1cccs1	-50
COc1ccc(S(=O)(=O)Nc2ccc3c(c2)C(=O)N([C@H](C)CO)C[C@@H](C)[C@H](CN(C)Cc2ccc(C(F)(F)F)cc2)OCCCC[C@H](C)O3)cc1	26[25 µM]
CC[C@H]1C/C=C\C[C@H](c2ccccc2)NC(=O)CCC(=O)N1	-6[25 µM]
CCCC(=O)N1CC2(CN(Cc3nccs3)C2)c2c([nH]c3cc(OC)ccc23)[C@@H]1CO	-14[25 µM]
COc1ccccc1C#Cc1ccc([C@@H]2[C@@H](C#N)N(C(=O)C3CCCCC3)[C@@H]2CO)cc1	-1
CN(C)CC(=O)N1CC2(C1)[C@@H](c1ccccc1)[C@H](CO)N2C(=O)C1CC1	-9[25 µM]
C[C@H](CO)N1C[C@H](C)[C@H](CN(C)C(=O)c2cc(Cl)cc(Cl)c2)OCc2ccccc2-c2c(n(C)c3ccccc23)C1=O	42[25 µM]
CCN(CC)c1ccc(C(=O)O)cc1	-2
O=C(Cc1ccc2c(c1)OCO2)NN=Cc1ccc([N+](=O)[O-])o1	95*
C[C@@H]1CN([C@@H](C)CO)C(=O)c2ccccc2-c2ccccc2CO[C@@H]1CN(C)Cc1ccc2c(c1)OCO2	18[25 µM]
CN(C)C(=S)N=c1ssc(=S)n1Cc1ccccc1	44*
Cc1ccc(C(=O)Nc2nc(-c3ccco3)c(-c3ccco3)s2)o1	-1
SMILES	CD40 NFkB inh
Cc1ccccc1S(=O)(=O)N1[C@H](C#N)[C@@H](c2ccc(C#CC3CCCCC3)cc2)[C@@H]1CO	0
O=C1C=CC(=O)c2c(O)c(N3CCN(CCOCCO)CC3)c(Br)c(O)c21	85*
O=C1CCSc2ccc(Cl)cc2N1Cc1ccccc1	1
NC(=O)CCN1CCCCC1	-5
C[C@H](CO)N1C[C@H](C)[C@@H](CN(C)C(=O)CCCN(C)C)OCCCC[C@H](C)Oc2ccc(NC(=O)Nc3ccc4c(c3)OCO4)cc2C1=O	-9[25 µM]
COC(=O)C(CCCN=C(N)N)NC(=O)CCCc1c(-c2ccccc2)[nH]c2c(F)cc(F)cc12 (centres undefined)	9[25 µM]
O=C(CCl)N=c1sccn1Cc1ccc(Cl)cc1Cl	89*
COc1ccc(S(=O)(=O)Nc2ccc3c(c2)C(=O)N([C@@H](C)CO)C[C@@H](C)[C@@H](CN(C)Cc2ccc(C(F)(F)F)cc2)OCCCC[C@@H](C)O3)cc1	57*[25 µM]
CC(=O)Cn1c(CN2CCCC2)nc2ccccc2c1=O	0
O=C1[C@H](Cc2ccc(F)cc2)CCn2cc(nn2)COC[C@H]2CCCN12	-8[25 µM]
Fc1ccc(-c2nnc(NC3=NCCCCC3)o2)cc1	74*
COC(=O)c1cccc(NC(=O)/C=C/c2cccc([N+](=O)[O-])c2)c1	-30
COc1ccc(CNC(=O)C[C@@H]2C[C@@H]3c4cc(NC(=O)NC5CCCC5)ccc4O[C@@H]3[C@H](CO)O2)cc1	1[25 µM]
CCn1c(-c2ccccc2)c(C(=O)CCl)c2ccccc21	22
Cc1cc(=O)oc2cc(OC(C)C(=O)N3CCOCC3)c(Cl)cc12 (centres undefined)	1
CO[C@@H](CN(C)C(=O)c1ccccc1F)[C@@H](C)CN([C@H](C)CO)S(=O)(=O)c1ccccc1	-7
O=C1C[C@@H](c2ccccc2)C(=O)N[C@H](c2ccc3c(c2)OCO3)C/C=C\C[C@@H](c2ccc(F)cc2)N1	2[25 µM]
O=C(N/N=C/c1ccc([N+](=O)[O-])o1)C1CCCC1	-2
Cc1ccc(S(=O)(=O)N[C@@H]2C=C[C@H](CC(=O)NCc3ccc(Cl)c(Cl)c3)O[C@H]2CO)cc1	2[25 µM]
